Measured values taken from PubChem BioAssay (Tox21).
Inconclusive results are not listed. Active and inactive are the calls of the source. Calls follow the shape of the dose curve; as a rule, active = well fitted cell-killing curve with a large enough effect in the repeat runs; inconclusive = weak or mixed curves, or effect the other way; inactive = no such curve, though single readings can be large or run the other way.

test: qHTS assay to identify small molecule antagonists of the thyroid receptor (TR) signaling pathway - cell viability counter screen (AID 743064); conditions: GH3.TRE-Luc viability, CellTiter-Fluor, 24 h; series mostly up to 70.3 µM; activity change, negative = cytotoxic: at the top concentration; also: nearly all actives have a fitted effect of over 50% in size
Text: National Center for Advancing Translational Sciences [NCATS]
NIH Chemical Genomics Center [NCGC]
U.S. Environmental Protection Agency [EPA]
National Institutes of Environmental Health Sciences [NIEHS]
National Toxicology Program [NTP]
U.S. Food and Drug Administration [FDA]
Thyroid receptor (TR), a nuclear hormone receptor, plays an important role in development, proliferation, differentiation, metabolism, brain function, and cardiovascular system. […] To profile the Tox21 10K compound library in TR signaling, a cell-based GH3-TRE-Luc assay (GH3.TRE-Luc cell line, developed by the laboratory of Dr. Albertinka J. Murk, Wageningen University) was used to measure the inhibition of TR. GH3 (rat pituitary tumor) cells stably expressing a TR activity sensor consisting of two TR response elements and a luciferase reporter gene. The cytotoxicity of the Tox21 compound library against the GH3.TRE-Luc cell line was tested in parallel by measuring the cell viability using CellTiter-Fluor assay (Promega, Madison, WI) in the same wells.
Tox21 Assay Protocol Summary:
GH3.TRE-Luc cells were dispensed at 1500 cells/4 uL/well into 1536-well white solid bottom plates using a Multidrop Combi dispenser (Thermo Fisher Scientific Inc., Waltham, MA). After the assay plates were incubated at 37 C for 4 hours, 23 nL of library compound or DMSO controls was transferred to the assay plates by a pintool station (Kalypsys, San Diego, CA), followed by addition of 1 ul of T3 (1 nM, final concentration in the wells) to stimulate TR transactivation. The assay plates were incubated at 37 C for 23.5 h, and then 1 uL of CellTiter-Fluor reagent (Promega, Madision, WI) of measuring cytotoxicity was added to each well using a Bioraptr Flying Reagent Dispenser (FRD) workstation (Beckman Coulter, Indianapolis, IN, USA). The plates were incubated at 37C and 5% CO2 for additional 30 min, and fluorescence intensity was measured by a ViewLux plate reader (PerkinElmer, Shelton, CT).
% is scaled to controls: 0 for no effect and ±100 for the full control effect; potency is read from the fitted curve at half-maximal effect.

Compound | activity change, negative = cytotoxic | Potency
CC1OC(=O)C(C)OC1=O (stereo not given) | 8.85% (inactive) | 
OC[C@H]1O[C@@H](OCCc2ccc(O)cc2)[C@H](O)[C@@H](O)[C@@H]1O | 1.56% (inactive) | 
O=C(O)c1ccccc1Cl | 6.91% (inactive) | 
CCCCC(CC)CN1C(=O)C2C3C=CC(C3)C2C1=O (stereo not given) |  | 54.5 µM (active)
CCCOC(C(=O)OC1CCN(C)CC1)(c1ccccc1)c1ccccc1 |  | 18.8 µM (active)
CCC(Cl)CCC(Cl)C(Cl)CC(Cl)C(Cl)C(Cl)CCl (stereo not given) | -14.8% (inactive) | 
CCCCCC[C@@H](O)C/C=C\CCCCCCCC(=O)OC | 24.9% [at 95 µM] (inactive) | 
CCCCc1ncc(/C=C(\Cc2cccs2)C(=O)O)n1Cc1ccc(C(=O)O)cc1 | 17.4% (inactive) | 
CCOC(=O)C(F)(F)F | 10.9% (inactive) | 
COc1ccc(C(=O)N2CCN(CC(=O)N3CCOCC3)CC2)cc1 | 5.17% (inactive) | 
O=C1C(O)=C(O)C(=O)C(O)=C1O | 15.2% (inactive) | 
COC(=O)C1=C(C)NC(COC(N)=O)=C(C(=O)OC(C)C)C1c1cccc(Cl)c1Cl (stereo not given) |  | 26.6 µM (active)
O=C(O)c1nc(Cl)c(Cl)c(Cl)c1Cl | 0.841% (inactive) | 
CNCCCCOc1ccccc1Cc1ccccc1 |  | 11.9 µM (active)
O=C(O)CC(=O)C(=O)O | 1.65% [at 95 µM] (inactive) | 
C[N+]1(C)CCC(OC(=O)C(O)(c2ccccc2)C2CCCC2)C1 (stereo not given) | -1.65% (inactive) | 
CCCCCCCCCCCC(=O)OC[C@@H](O)[C@H]1OC[C@H](OCCO)[C@H]1OCCO | -6.86% (inactive) | 
CCCCNc1ccc(C(=O)OCCOCCOCCOCCOCCOCCOCCOCCOCCOC)cc1 | -0.718% [at 32.5 µM] (inactive) | 
CCN(CC)CCNC(=O)c1cc(Br)c(N)cc1OC | -1.68% (inactive) | 
CC(C)(O)c1ccc(CNC(=O)c2cccnc2Oc2ccc(F)cc2)cc1 | 15.6% (inactive) | 

Compound | activity change, negative = cytotoxic | Potency
O=C1OC(CN2CCOCC2)CN1/N=C/c1ccc([N+](=O)[O-])o1 (stereo not given) | -6.93% [at 32.5 µM] (inactive) | 
CCOC(=O)COC(=O)c1cc(Oc2ccc(C(F)(F)F)cc2Cl)ccc1[N+](=O)[O-] | -1.34% (inactive) | 
NC(=O)C(c1ccccc1)(c1ccccc1)[C@@H]1CCN(CCc2ccc3c(c2)CCO3)C1 |  | 6.68 µM (active)
CC1=CCCC(C)(C)C12CCC(C)O2 (stereo not given) | 15.4% (inactive) | 
CCO[C@H](Cc1ccc(OCCc2ccc(OS(C)(=O)=O)cc2)cc1)C(=O)O | -4.51% (inactive) | 
Clc1ccc2c(c1)CCc1cccnc1C2=C1CCNCC1 |  | 10.6 µM (active)
CN1CCC(=C2c3ccccc3Sc3ccccc32)CC1 |  | 5.96 µM (active)
COc1cc(Cl)c(OC)cc1N | 7.14% (inactive) | 
CCC(CC)Nc1ccc(C)c(C)c1 | -14.3% (inactive) | 
CC(C)(CO)[N+](=O)[O-] | 4% (inactive) | 
CCCCC |  | inactive
c1cc(CCCc2ccncc2)ccn1 | 24.7% (inactive) | 
CC1CCC(=O)C1=O (stereo not given) | 3.32% [at 95 µM] (inactive) | 
COC(C)(C)CCO | 12.8% (inactive) | 
Nc1ccc(S(=O)(=O)Nc2ccccc2)cc1 | 6.53% (inactive) | 
CC(=O)[O][Al][O]C(C)=O |  | inactive
CNC(=O)CN(CCN(CCN(CC(=O)[O-])CC(=O)NC)CC(=O)[O-])CC(=O)[O-].O.[Gd+3] |  | inactive
c1ccc(C(O[C@H]2CCCN(CCc3ccc4c(c3)OCO4)C2)c2ccccc2)cc1 |  | 29.8 µM (active)
COC(=O)c1ccc(I)cc1S(=O)(=O)NC(=O)Nc1nc(C)nc(OC)n1 | 25.8% (inactive) | 
COCC(C)OC(C)=O (stereo not given) | 23.2% (inactive) | 
